How the values were obtained:
Experiment in all cases: log2 ratio of Biotin-Ahx-Ub-VS probe labelling (fragment/DMSO); higher = less target engagement (more negative = stronger competition), active = hit call of the paper (q ≤ 0.05, log2 ratio ≤ -1)
Conditions in all cases: compound concentration: 200 uM; treatment time: 3 h
OTUD6B = target: T1, OTUD6B (UniProt Q8N6M0)
T1 sequence (whole entry): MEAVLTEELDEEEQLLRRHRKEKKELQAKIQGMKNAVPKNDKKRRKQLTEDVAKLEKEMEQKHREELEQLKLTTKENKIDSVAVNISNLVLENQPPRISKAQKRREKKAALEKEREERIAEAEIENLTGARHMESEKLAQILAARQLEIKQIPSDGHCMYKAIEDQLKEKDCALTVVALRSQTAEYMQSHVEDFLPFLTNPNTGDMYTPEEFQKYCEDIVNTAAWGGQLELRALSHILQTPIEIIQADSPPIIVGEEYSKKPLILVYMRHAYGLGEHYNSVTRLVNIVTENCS
Procedure, shortened: (§1)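 Each value is an average log2 ratio of fragment to vehicle, tested by unpaired t-test. The underlying Spectronaut label-free quantities were global-median-normalised, and only proteins with ≥2 unique peptides were included. Triplicate HEK293T lysate samples (495 µg) were exposed to fragment at 200 µM or vehicle for 3 h, then to Biotin-Ahx-Ub-VS at 0.5 µM final for 1 h, before NeutrAvidin enrichment of labelled DUBs, LysC and trypsin digestion, and diaPASEF LC-MS/MS.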

OTUD7B = target: T2, OTUD7B (UniProt Q6GQQ9)
T2 sequence (whole entry): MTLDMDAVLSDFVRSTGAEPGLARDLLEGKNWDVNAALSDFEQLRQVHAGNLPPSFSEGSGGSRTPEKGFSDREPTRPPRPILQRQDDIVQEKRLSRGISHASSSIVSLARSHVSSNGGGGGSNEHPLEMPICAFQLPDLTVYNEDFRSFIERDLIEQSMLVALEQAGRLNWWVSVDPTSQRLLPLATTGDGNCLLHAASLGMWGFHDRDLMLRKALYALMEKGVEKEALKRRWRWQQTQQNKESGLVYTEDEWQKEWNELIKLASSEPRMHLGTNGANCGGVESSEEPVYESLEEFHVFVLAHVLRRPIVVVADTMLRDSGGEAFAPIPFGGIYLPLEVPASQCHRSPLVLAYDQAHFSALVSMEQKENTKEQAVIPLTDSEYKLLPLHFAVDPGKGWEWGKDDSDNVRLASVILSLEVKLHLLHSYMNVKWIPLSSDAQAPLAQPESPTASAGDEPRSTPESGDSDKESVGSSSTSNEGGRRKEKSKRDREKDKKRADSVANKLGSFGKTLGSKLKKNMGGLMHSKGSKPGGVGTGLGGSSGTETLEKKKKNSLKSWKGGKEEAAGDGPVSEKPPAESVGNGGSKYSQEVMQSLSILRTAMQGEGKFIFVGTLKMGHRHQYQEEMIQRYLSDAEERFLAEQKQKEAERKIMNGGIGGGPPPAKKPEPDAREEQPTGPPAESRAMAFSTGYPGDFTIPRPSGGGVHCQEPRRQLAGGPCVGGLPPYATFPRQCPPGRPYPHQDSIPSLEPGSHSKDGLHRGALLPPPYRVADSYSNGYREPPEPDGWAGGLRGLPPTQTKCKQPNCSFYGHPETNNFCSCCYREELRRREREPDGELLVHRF
Procedure, shortened: as §1

PRPF8 = PRPF8 (UniProt Q6P2Q9)
Procedure, shortened: as §1

PSMD7 = target: T3, PSMD7 (UniProt P51665)
T3 sequence (whole entry): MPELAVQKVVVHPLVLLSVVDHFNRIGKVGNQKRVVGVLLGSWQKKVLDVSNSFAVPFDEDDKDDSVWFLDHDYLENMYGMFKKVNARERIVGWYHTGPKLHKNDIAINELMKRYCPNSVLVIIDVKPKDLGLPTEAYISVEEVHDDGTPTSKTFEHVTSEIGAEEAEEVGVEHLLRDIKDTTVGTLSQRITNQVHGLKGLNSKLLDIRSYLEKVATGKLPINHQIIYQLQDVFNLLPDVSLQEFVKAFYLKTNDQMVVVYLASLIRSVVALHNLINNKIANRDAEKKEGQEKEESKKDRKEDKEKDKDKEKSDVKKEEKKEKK
Procedure, shortened: as §1

UCHL1 = UCHL1 (UniProt P09936)
Procedure, shortened: as §1

UCHL3 = target: T4, UCHL3 (UniProt P15374)
T4 sequence (whole entry): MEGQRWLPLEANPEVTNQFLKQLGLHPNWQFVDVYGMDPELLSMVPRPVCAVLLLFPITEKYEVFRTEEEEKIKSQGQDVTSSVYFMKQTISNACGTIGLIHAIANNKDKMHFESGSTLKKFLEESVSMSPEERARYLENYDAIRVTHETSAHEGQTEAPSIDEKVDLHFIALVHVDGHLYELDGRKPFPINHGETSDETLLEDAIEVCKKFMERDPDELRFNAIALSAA
Procedure, shortened: as §1

UCHL5 = target: T5, UCHL5 (UniProt Q9Y5K5)
T5 sequence (whole entry): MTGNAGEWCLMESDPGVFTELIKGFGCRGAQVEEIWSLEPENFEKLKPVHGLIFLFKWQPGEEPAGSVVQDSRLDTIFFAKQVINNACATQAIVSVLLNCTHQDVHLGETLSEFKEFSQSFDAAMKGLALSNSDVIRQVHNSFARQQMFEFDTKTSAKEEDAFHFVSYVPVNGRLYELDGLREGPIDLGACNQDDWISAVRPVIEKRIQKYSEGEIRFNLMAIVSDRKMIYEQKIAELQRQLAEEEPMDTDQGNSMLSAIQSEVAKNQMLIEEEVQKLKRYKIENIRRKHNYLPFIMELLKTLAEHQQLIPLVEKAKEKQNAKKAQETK
Procedure, shortened: as §1

USP10 = USP10 (UniProt Q14694)
Procedure, shortened: as §1

USP15 = target: T6, USP15 (UniProt Q9Y4E8)
T6 sequence (whole entry): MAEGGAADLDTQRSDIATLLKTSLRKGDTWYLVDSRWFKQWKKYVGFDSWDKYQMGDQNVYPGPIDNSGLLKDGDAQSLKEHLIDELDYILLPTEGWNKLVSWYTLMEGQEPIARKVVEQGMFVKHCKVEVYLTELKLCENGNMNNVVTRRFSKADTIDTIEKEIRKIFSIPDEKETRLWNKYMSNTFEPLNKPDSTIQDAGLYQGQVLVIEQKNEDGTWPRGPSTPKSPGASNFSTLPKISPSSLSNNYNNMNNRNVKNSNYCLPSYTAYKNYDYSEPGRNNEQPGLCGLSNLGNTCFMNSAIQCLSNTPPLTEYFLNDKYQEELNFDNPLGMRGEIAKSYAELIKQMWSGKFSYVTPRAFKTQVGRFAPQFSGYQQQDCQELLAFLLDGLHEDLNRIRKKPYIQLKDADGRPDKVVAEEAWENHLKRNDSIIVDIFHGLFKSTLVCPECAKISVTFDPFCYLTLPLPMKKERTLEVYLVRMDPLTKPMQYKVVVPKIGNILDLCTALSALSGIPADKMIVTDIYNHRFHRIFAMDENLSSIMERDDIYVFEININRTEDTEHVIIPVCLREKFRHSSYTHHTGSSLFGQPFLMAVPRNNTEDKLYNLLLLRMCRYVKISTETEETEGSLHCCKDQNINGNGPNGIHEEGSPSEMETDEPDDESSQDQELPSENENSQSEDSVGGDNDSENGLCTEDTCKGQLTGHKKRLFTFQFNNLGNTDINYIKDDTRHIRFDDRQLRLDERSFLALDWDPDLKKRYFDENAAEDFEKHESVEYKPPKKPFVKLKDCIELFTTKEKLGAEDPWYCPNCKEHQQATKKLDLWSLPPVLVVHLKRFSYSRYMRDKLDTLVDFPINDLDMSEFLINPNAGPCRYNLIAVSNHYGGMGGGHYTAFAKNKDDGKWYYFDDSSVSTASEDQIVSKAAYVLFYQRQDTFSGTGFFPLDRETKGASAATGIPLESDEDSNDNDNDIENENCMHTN
Procedure, shortened: as §1

USP16 = USP16 (UniProt Q9Y5T5)
Procedure, shortened: as §1

Measured: log2 ratio of Biotin-Ahx-Ub-VS probe labelling

USP10, sequence (Q14694 whole entry): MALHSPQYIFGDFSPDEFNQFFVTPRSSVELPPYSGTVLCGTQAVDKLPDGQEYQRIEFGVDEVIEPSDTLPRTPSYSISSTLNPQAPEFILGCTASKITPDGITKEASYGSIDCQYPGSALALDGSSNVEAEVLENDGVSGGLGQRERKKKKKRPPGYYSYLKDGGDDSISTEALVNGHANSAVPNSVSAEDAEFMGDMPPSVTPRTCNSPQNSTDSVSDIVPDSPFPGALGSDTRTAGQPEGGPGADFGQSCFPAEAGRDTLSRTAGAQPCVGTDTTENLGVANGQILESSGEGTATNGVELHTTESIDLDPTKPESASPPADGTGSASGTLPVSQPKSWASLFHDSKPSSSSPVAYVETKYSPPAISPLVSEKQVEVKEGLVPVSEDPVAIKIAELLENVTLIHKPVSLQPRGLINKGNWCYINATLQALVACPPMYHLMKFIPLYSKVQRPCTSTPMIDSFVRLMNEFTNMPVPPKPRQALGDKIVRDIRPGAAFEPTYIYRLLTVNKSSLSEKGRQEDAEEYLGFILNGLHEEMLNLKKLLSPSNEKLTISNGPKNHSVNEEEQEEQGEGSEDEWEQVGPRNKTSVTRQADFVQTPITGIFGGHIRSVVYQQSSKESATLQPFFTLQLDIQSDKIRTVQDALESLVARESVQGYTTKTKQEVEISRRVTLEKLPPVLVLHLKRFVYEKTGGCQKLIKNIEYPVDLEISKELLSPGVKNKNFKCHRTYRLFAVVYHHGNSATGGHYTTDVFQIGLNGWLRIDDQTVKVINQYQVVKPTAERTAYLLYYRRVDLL
USP16, sequence (Q9Y5T5 whole entry, looked up): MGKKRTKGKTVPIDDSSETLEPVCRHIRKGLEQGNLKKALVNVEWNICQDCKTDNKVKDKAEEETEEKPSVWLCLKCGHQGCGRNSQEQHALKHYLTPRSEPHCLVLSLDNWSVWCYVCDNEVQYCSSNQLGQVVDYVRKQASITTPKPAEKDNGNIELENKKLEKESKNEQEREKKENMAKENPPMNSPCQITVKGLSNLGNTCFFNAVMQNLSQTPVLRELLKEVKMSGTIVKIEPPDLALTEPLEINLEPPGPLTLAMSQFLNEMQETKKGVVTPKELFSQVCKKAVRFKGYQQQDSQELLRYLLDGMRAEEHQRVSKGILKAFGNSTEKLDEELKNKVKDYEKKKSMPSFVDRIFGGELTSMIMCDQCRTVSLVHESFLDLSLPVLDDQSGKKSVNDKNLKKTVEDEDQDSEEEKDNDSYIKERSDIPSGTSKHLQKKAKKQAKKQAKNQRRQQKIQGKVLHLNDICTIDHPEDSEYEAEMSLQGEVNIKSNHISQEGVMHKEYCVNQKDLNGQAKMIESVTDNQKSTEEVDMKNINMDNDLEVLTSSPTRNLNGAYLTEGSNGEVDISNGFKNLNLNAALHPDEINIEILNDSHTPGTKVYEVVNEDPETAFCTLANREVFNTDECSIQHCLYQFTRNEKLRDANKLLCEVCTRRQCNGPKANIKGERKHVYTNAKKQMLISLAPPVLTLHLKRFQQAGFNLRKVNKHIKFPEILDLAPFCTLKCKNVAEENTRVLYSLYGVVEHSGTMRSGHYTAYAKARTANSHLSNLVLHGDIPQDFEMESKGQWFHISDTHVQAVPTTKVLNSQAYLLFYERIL
UCHL1, sequence (P09936 whole entry, looked up): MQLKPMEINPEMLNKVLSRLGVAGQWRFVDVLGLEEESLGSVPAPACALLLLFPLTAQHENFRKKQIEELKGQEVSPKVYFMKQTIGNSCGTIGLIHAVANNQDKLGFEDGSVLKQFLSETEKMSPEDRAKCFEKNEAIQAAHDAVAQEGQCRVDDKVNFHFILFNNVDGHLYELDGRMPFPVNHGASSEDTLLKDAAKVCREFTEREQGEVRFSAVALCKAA

Cc1nc(CN2CCCN(C(=O)CCl)CC2)no1.Cl
inactive: OTUD6B 0.121 | OTUD7B 0.0504 | PRPF8 0.0827 | PSMD7 0.166 | UCHL1 -0.971 | UCHL3 0.331 | UCHL5 -0.00418 | USP10 0.0299 | USP15 -0.0311 | USP16 -0.188

Reference: the supplement of paper PMC11732987, “Enantioselective OTUD7B fragment discovery through chemoproteomics screening and high-throughput optimisation” (Communications Chemistry, 2025)
